Source: PubChem BioAssay
PKD1 kinase inh: PKD1 (human) kinase inhibition; Q15139; PKD1 kinase fluorescence polarization assay; inhibition, % (no concentration beside the values); 0.056% of 200,000 active; AID 797; in the data active = inhibition above about 50%
Target sequence (Q15139 whole entry, looked up): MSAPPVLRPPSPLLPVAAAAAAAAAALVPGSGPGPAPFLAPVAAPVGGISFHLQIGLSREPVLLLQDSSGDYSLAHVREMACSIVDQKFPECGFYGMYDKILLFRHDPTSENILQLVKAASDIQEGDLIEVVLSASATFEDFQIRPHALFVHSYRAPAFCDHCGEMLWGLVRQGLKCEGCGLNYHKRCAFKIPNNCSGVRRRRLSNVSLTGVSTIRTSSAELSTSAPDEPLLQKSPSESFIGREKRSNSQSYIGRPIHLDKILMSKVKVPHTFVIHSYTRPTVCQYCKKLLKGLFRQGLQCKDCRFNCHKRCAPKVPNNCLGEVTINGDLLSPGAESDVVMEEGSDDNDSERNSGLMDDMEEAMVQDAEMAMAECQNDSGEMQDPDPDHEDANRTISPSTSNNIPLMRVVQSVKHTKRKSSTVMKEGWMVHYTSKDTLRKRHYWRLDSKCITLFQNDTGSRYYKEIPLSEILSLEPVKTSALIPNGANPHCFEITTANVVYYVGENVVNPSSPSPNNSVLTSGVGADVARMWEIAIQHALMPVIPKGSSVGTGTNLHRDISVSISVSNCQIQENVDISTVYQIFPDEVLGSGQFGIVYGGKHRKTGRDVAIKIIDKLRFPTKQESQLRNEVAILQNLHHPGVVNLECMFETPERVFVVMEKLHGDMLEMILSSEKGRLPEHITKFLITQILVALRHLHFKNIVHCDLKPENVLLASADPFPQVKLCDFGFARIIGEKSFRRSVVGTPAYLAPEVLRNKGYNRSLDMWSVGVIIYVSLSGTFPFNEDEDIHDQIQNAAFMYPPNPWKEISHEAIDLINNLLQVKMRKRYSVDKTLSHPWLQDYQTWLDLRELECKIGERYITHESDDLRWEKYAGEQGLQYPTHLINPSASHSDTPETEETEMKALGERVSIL
UBC9 SUMO inh: inhibitors of human SUMOylation (UBC9) | P63279 | HTRF SUMOylation assay, SAE1/SAE2 + UBC9, in vitro | inhibition, % at 35 µM | 0.36% of 290,000 active; in the data active = inhibition above about 50%, passing the limit was not always enough
DTT redox prof: compounds producing H2O2 with reducing agent – biochemical, NIH compound library profiling, artefact control for MLSCN library redox annotation, primary screen. DTT-dependent redox cycling H2O2, phenol red/HRP absorbance; 100% = 100 µM peroxide control, 0% = buffer. activation, % at 10 µM. 0.03% of 200,000 active;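 active = activation of at least 50% relative to the plate's high and low controls in the primary single-dose screen; inactive = activation below 50%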;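 note: compound incubated with DTT at 0.8 mM final as the reducing agent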
p97 ATPase inh: human p97 ATPase inhibition; 0.42% of 220,000 active; inhibition, % at 8 µM; AID 1481; P55072; recombinant p97 ATPase, Kinase-Glo ATP luminescence, 3 h; in the data active = inhibition above about 15%
FAS-TE inh: blocks the thioesterase domain of human fatty acid synthase; P49327; recombinant FAS-TE, OMFH fluorogenic substrate, fluorescence endpoint; inhibition, % at 15 µM; 0.67% of 360,000 active; AID 602261;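 active = compounds whose normalised, plate-corrected inhibition of enzyme fluorescence in the single-dose primary screen is 50% or more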
Furin inh: human furin inhibition; P09958; purified furin, fluorogenic substrate cleavage; inhibition, % at 20 µM or 30 µM; 0.061% of 220,000 active; AID 463115; in the data active = inhibition above about 25%
Hits are given with their value; – = inactive; · = no result given. This is a sample that favours compounds with a hit; in the whole collection about 1.2% have one here.

SMILES	PKD1 kinase inh	UBC9 SUMO inh	DTT redox prof	p97 ATPase inh	FAS-TE inh	Furin inh
CC(=O)Nc1ccc(C(=O)COC(=O)c2cc(C)oc2C)c(F)c1	·	·	·	·	–	·
COc1ccc(/C=C(/C#N)C(=O)Nc2ccccc2C)cc1C(=O)O	–	–	–	–	–	–
CCOC(=O)c1cc(C)sc1/N=C/C1C(=O)CCCC1=O	–	–	–	–	–	36.6
CC1=NN(c2ccc(C(=O)O)c(N)c2)C(=O)C1	–	79	–	–	–	–
Cc1nn(-c2ccccn2)c2c1C(c1c(F)cccc1Cl)C1=C(N2)c2ccccc2C1=O (configuration not stated)	–	–	–	–	·	–
Oc1ccc(Cl)cc1CNc1cccc2cccnc12	·	66	·	·	–	·
Cc1[nH]n(-c2ncc(-c3ccc(Cl)cc3)s2)c(=O)c1C(c1ccc(Cl)cc1)C(C#N)C#N (configuration not stated)	–	70	–	–	–	–
O=C(CN1CCNCC1)N1CCOCC1	·	·	·	·	–	·
CCOC(=O)c1cc(C)sc1/N=C/C1=C(O)CCCC1=O	–	–	–	–	–	36.4
CN(C)/C=N/c1nc2nccc(-c3cccnc3)n2n1	–	64.8	–	–	–	–
C=CCN1CCC(=O)C(C(=O)OCC)=C1C(=O)OCC	·	·	·	·	–	·
O=c1cc(-c2ccc(O)cc2)oc2c(-c3c(O)cc(O)c4c(=O)cc(-c5ccc(O)cc5)oc34)c(O)cc(O)c12	·	·	·	·	–	·
O=[N+]([O-])c1ccc(Nc2nc(NC3CCCCC3)nc(N3CCCC3)n2)cc1	–	–	–	–	–	–
N#CCCCc1cn(-c2nc3ccccc3s2)nn1	·	·	·	·	–	·
Cc1ccc(NC2=C/C(=N/S(=O)(=O)c3cccs3)c3ccccc3C2=O)cc1	–	–	–	–	–	–
Cc1ccc(S(=O)(=O)N2CCN(C(=O)CCC(=O)Nc3ccc(Br)c(C)c3)CC2)cc1	·	·	·	·	–	·
Cc1cc(NC(=O)Cn2c(=O)n(Cc3ccccc3)c(=O)c3ccccc32)no1	–	52.2	–	–	–	–
Oc1c(Cl)cc(Cl)cc1Sc1cc(Cl)cc(Cl)c1O	–	92	–	–	·	–
CCCCOc1ccc(-c2ncc(Cl)cn2)cc1	–	–	–	–	–	27.5
O=C(Nc1nc(-c2ccccc2)cs1)c1cccc([N+](=O)[O-])c1	–	–	–	–	56.9	–
O=[N+]([O-])c1cccnc1N1CCN(Cc2ccc3c(c2)OCO3)CC1	·	–	·	·	–	·
CC[C@@H](C)[C@H](NC(=O)Cc1c(C)c2c(cc(C)c3c(C)c(C)oc32)oc1=O)C(=O)O	·	–	·	·	–	·
C/C(=N\NC(=O)C1CC1)c1ccc(OC(F)F)cc1OC(F)F	·	–	·	·	–	·
COc1ccc(CNC(=O)C2Cc3ccccc3CN2C(=O)c2ccco2)cc1 (configuration not stated)	105.1	–	–	–	–	–
CCCCNC(=O)C1(C)CCCCN1C(=O)c1ccc2c(c1)C(C)(C)CCC2(C)C (configuration not stated)	·	·	·	·	–	·
SMILES	PKD1 kinase inh	UBC9 SUMO inh	DTT redox prof	p97 ATPase inh	FAS-TE inh	Furin inh
O=C(O)C1=CC2C=C(Cl)C=CC2OC1=O (configuration not stated)	·	·	·	·	–	·
COc1ccc(C(=O)c2no[n+]([O-])c2C(=O)c2ccc(OC)cc2)cc1	–	–	–	–	–	–
O=c1c2ccccc2oc2cc(NCCCN3CCOCC3)ccc12	·	54.6	·	·	–	·
COc1c(OC(C)=O)ccc(/C=C/c2ccc3ccccc3n2)c1[N+](=O)[O-]	–	–	–	–	59	–
COc1ccc(Br)cc1/C=c1\sc2nc(-c3ccco3)nn2c1=O	·	51.8	·	·	–	·
O=C1C(Cl)=C(NC(=O)c2ccccc2)C(=O)C(Cl)=C1NC(=O)c1ccccc1	·	51	·	·	–	·
O=C(CSc1ccc2nnc(CCNC(=O)c3ccccc3)n2n1)NCc1ccc(F)cc1	·	–	·	·	–	·
Cc1ccc(C)c(S(=O)(=O)N2CCC(c3nc4c(nnn4Cc4ccc5c(c4)OCCO5)c(=O)[nH]3)CC2)c1	·	–	·	·	69.7	·
